What all share (test): NCI-60 one-dose screen, 48 h (100 = growth as untreated, 0 = no growth, -100 = all killed)
What all share (conditions): 10 µM unless noted

In test [1] the test system is RPMI-8226 leukemia.
For test [2], the system named is OVCAR-5 ovarian.
The subject of test [3] is OVCAR-4 ovarian.
Test [4] has as its system SK-OV-3 ovarian.
The test system of test [5] is IGROV1 ovarian.
The subject of test [6] is OVCAR-3 ovarian.
The test system of test [7] is HS 578T breast.
Test [8] concerns NCI/ADR-RES ovarian.
The subject of test [9] is T-47D breast.
The test system of test [10] is BT-549 breast.
The subject of test [11] is MDA-MB-435 melanoma.
Test [12] relates to SW-620 colon.
Test [13] has as its system MCF7 breast.
For test [14], the system named is HCT-116 colon.
For test [15], the system named is HCC-2998 colon.
The test system of test [16] is KM12 colon.
Test [17] deals with OVCAR-8 ovarian.

We go through 18 molecules from PubChem BioAssay (NCI).

Structures are written as SMILES. The panel holds about 83,000 compounds, 20% with a hit somewhere; the sample as a whole holds those more often.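 In brief: 96-well plates, 48 h treatment, single concentration, percent growth endpoint.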 A number with no mark means an inactive call. Calls of active or inactive are those of the source. How the source made its calls: active means growth percent below 10; inactive means the rest.

With `C[N+]1(CCc2ccccc2)CCC(CCC2CC[N+](C)(CCc3ccccc3)CC2)CC1` (stereo unspecified), the growth was 126% in test [1]; 104% in test [2]; 103% in test [3]; 107% in test [4]; 105% in test [5]; 107% in test [6]. Further, the growth in test [7] was 103%; in test [8] it was 105%; in test [9] it was 102%; in [10], 106%; in test [11], 104%; in [12], 98.8%. Besides, the growth in test [13] is 98.6%; in test [14], 95.1%; in [15], 101%; in test [16], 111%.

As to `Cc1cc(CC(=O)O)n(C)c1C(=O)c1ccc(Cl)cc1`, the growth is 103% in test [1]; 97.7% in test [17]; 119% in test [3]; 119% in [4]; 114% in test [5]; 118% in [6]. Moreover, the growth in [7] was 110%; in test [8], 97.8%; in test [10], 101%; in test [11] it was 106%; in test [12] it was 103%; in test [13], 120%. In addition, the growth was 102% in test [14], 108% in test [15] and 105% in [16].

Turning to `COC(=O)[C@]12CC[C@@H](C)[C@H](C)[C@@H]1C1=CC[C@@H]3[C@@]4(C)C[C@@H](OC(=O)c5ccco5)[C@H](O)[C@@](C)(CO)[C@@H]4[C@H](O)C[C@@]3(C)[C@]1(C)CC2`, the growth is -64.7% (active) in test [1]; -85.3% (active) in test [2]; -67.9% (active) in [3]; -97.2% (active) in [4]; -65% (active) in test [5]; -93.8% (active) in test [6]. Besides, the growth in test [7] was -39.9% (active); in test [8] it was -80.6% (active); in test [9], -68.3% (active); in [10] it was -68.1% (active); in test [11] it was -86.7% (active); in test [12] it was -81.4% (active). Further, the growth was -73.7% (active) in test [13], -63.3% (active) in test [14], -89.1% (active) in test [15] and -85.8% (active) in [16].

`O=C1C(=O)c2ccc(Br)cc2-c2cc(Br)ccc21`: the growth in test [1] was 25.9%; in test [2] it was 113%; in test [3] it was -99% (active); in [4], 81%; in [5], 68.7%; in test [6] it was -48.6% (active). Moreover, the growth is 86.4% in test [7]; -29.2% (active) in test [8]; 20% in test [9]; 63% in [10]; 20.5% in test [11]; -1.44% (active) in test [12]. In addition, the growth in [13] is 0.468% (active); in [14], -71.9% (active); in test [15] it was 87%; in test [16], 73.1%.

Consider `CCCOc1ccc2c(c1)CC[C@@H]1[C@@H]2CC[C@@]2(C)[C@H]1CC[C@]2(C)O`, for which the growth in test [1] is 56.5%; in [2], 76.7%; in [3], 81%; in test [4], 75.3%; in test [5] it was 118%; in test [6], 104%. In addition, the growth is 85% in test [7]; 79.7% in [8]; 83.4% in [9]; 84.3% in test [11]; 53.8% in test [12]; 101% in test [13]. Also, the growth is 83.9% in test [14], 74.7% in test [15] and 35.6% in test [16].

Turning to `COc1ccc(-c2c(-c3cc(OC)c(OC)c(OC)c3)noc2N)cc1`, the growth in [1] is 10.9%; in [17] it was 24.9%; in [3] it was 38.8%; in test [4] it was 20.6%; in [5], 22.4%; in test [6] it was -29.7% (active). Also, the growth in test [7] was 30%; in [8] it was 11.1%; in test [9], 61.2%; in [10], 13.2%; in [11] it was -6.19% (active); in test [12], 21.7%. Moreover, the growth in test [13] was 17.1%; in test [15] it was 17.4%; in test [16] it was 7.28% (active).

On to `C/C(=C\CCc1ccsc1)CC/C=C(\C)CCCN1CCC(CO)CC1`, for which the growth in [1] is -31.1% (active); in [2], 63.9%; in [3], 40.8%; in [4], 55.5%; in test [5], 56.1%; in [6], 48.6%. Further, the growth in test [7] was 28.3%; in [8], 51%; in [9], 27.1%; in test [10], 36.2%; in [11], 13%; in test [12], -29.8% (active). Also, the growth in test [13] was 16%; in test [14], -2.6% (active); in [15], -14.9% (active); in test [16], 5.04% (active).

`N#Cc1cccc(/C=C(/C(=O)c2ccccc2)c2ccccc2)c1`: the growth in test [1] was -4.62% (active); in test [2] it was 80.4%; in test [3], 50.9%; in test [4], 110%; in test [5], 73.8%; in test [6] it was 36.4%. Further, the growth in test [7] is 55.4%; in test [8], 40.1%; in [9] it was 74.4%; in [10] it was 26.7%; in test [11], 8.38% (active); in [12], 7.39% (active). Further, the growth is 9.11% (active) in [13], 25.6% in [14] and 22.3% in [16].

As to `Cc1cc(NC(=O)Nc2cc(Cl)ccc2C)no1`, the growth was 88.8% in test [1]; 104% in [2]; 99.6% in test [3]; 99.7% in test [4]; 68.5% in [5]; 117% in [6]. The growth in [7] was 125%; in test [8], 101%; in test [9], 89.4%; in test [10] it was 147%; in test [11] it was 110%; in [12], 110%. The growth in test [13] is 84.4%; in test [14], 104%; in [15], 99.3%; in test [16], 107%.

Turning to `Cc1cccc(Cl)c1NC(=O)c1ccc2nc(NC(=O)NC3CC(C)(C)NC(C)(C)C3)sc2c1`, the growth in [1] is 87.1%; in test [2], 78%; in [3], 95.3%; in test [4], 76.3%; in test [5] it was 65.2%; in test [6], 99.7%. Besides, the growth was 30.8% in test [7]; 118% in [8]; 54% in [9]; 95% in test [10]; 90% in test [11]; 110% in test [12]. The growth is 86.5% in [13], 89.1% in [14], 96.5% in test [15] and 110% in [16].

With `CC(NC(=O)C(C)Oc1ccc(Cl)cc1Cl)C(=O)O` (stereo unspecified), the growth in test [1] was 125%; in test [17] it was 107%; in test [2], 95.7%; in test [4], 102%; in test [5], 84.8%; in test [8], 96.7%. In addition, the growth was 108% in [9]; 108% in [10]; 104% in [11]; 105% in [12]; 99.1% in test [13]; 89.6% in test [14]. Further, the growth in [15] was 94.4%; in [16] it was 109%.

As for `CN(CC(=O)N(Cc1ccc(C2CCCCC2)cc1)c1ccc(C(=O)O)cc1)S(=O)(=O)c1c(F)c(F)c(F)c(F)c1F`, the growth is 11.3% in test [1]; 116% in test [2]; 83.8% in test [3]; 106% in [4]; -24.8% (active) in test [5]; -83.1% (active) in test [6]. For the same molecule, the growth in [7] was 18.5%; in test [8] it was 87.7%; in [9] it was -6.87% (active); in test [10] it was 75.4%; in test [11], 68.3%; in test [12] it was -67% (active). The results for the growth in test [13], in test [14] and in [16] were 10.6%, 5.63% (active) and 90%, respectively.

Take `Cc1c(C(N)=O)sc2ncn(CC(=O)Nc3ccc(Cl)cc3)c(=O)c12`: the growth in test [1] is 101%; in test [2] it was 85.5%; in test [3], 110%; in test [4], 106%; in test [5], 533%; in [6] it was 122%. The growth was 139% in [7]; 102% in [8]; 102% in [9]; 106% in test [11]; 106% in test [12]; 108% in [13]. In addition, the growth in [15] was 118%; in test [16], 117%.

As to `Nc1nc(SCc2ccccc2Cl)c(-c2ccccc2)c(SCc2ccccc2Cl)n1`, the growth is 81.8% in test [1]; 84.9% in [2]; 95.8% in [3]; 82.7% in [4]; 97.4% in test [5]; 101% in [6]. For the same molecule, the growth in test [7] is 93.4%; in test [8], 90.7%; in [9], 58.4%; in test [10], 113%; in test [11], 88.8%; in test [12], 77.3%. For the same molecule, the growth was 78% in [13], 82.2% in test [14], 99% in test [15] and 85.7% in [16].

For `Cc1cc(C)c(OC(=O)CSc2nc3ccccc3c(=O)n2CCc2ccccc2)cc1C`, the growth was 95.3% in [17]; 110% in test [2]; 101% in test [3]; 95.7% in test [4]; 89.4% in [5]; 99% in [6]. The growth in test [7] was 94.5%; in [8], 89.3%; in test [9] it was 90.5%; in test [10] it was 104%; in [11], 100%; in [12], 103%. Further, the growth was 93.7% in [13], 80.1% in test [14], 102% in [15] and 92% in test [16].

In the case of `CCCCCCCC/C=C/CCCCCCCC1=NC(C)(C)CN1CC(C)O` (stereo unspecified), the growth in test [17] was 38.8%; in test [2], 83.8%; in test [3], 61.7%; in [4] it was 88.5%; in test [5] it was -15.1% (active); in test [6], 31%. For the same molecule, the growth in test [7] is 3.01% (active); in test [8], 73.4%; in [9], 28.6%; in [10] it was 86.7%; in [11] it was 6% (active); in [12], 6.69% (active). The growth in test [13] is 17.1%; in [14] it was -85% (active); in test [15], 0.965% (active); in [16], 6.06% (active).

For the molecule `COc1cc(/C=C2\COc3ccc(O)c(O)c3C2=O)cc(OC)c1`, the growth in test [17] is 14.6%; in [2], -29.2% (active); in test [3], 31.1%; in test [4], 38.2%; in test [5], -61.3% (active); in [6], -32.3% (active). Moreover, the growth in test [7] was 21.8%; in test [8] it was 0.0937% (active); in test [9] it was -12.1% (active); in [10], 3.92% (active); in test [11], 0.577% (active); in test [12], -19.3% (active). The growth in [13] was 16.7%; in test [14] it was -56% (active); in [15] it was 25.1%; in [16] it was -11.1% (active).

Regarding `C=Cc1nn2c(CCC(=O)c3nc4ccccc4[nH]3)nnc2s1`, the growth in [1] is 110%; in test [2] it was 102%; in test [4], 106%; in test [5], 106%; in test [6] it was 107%; in test [8], 100%. Moreover, the growth in test [9] is 106%; in [10] it was 95.4%; in test [11], 100%; in test [12], 102%; in test [13], 93.8%; in [14], 98.5%. Also, in test [16], the growth was 97.7%.
